Article PMC7862700, “An all-to-all approach to the identification of sequence-specific readers for epigenetic DNA modifications on cytosine”

How the values were obtained:
Experiment in all cases: DAPPL (digital affinity profiling via proximity ligation, sequencing); 10 mM Tris-HCl pH 7.5, 50 mM NaCl, 1 mM DTT, 4% glycerol, room temperature, 30 min; GST-TFs on glutathione beads, 16-mer random dsDNA library, 0.1% formaldehyde crosslink after washing; high values mean tight binding
Details in all cases: protein: recombinant; tags: N-terminal GST; dsDNA, one strand shown
FLI1 = biological target: T1, FLI1 (Homo sapiens, UniProt Q01543 1-452)
T1 sequence: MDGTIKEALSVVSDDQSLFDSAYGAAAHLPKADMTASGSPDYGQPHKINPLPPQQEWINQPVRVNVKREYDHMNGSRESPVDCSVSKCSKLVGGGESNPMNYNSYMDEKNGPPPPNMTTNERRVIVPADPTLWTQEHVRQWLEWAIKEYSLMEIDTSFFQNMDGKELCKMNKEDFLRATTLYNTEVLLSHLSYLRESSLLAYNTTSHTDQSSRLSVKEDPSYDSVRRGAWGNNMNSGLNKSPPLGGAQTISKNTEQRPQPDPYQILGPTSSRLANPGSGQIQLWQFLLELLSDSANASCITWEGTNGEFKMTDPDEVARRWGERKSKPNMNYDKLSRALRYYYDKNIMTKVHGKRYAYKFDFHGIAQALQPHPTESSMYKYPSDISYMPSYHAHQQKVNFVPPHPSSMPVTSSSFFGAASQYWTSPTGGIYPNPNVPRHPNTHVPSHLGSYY
Procedure, shortened: (§1)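 Binding signal is defined as a hexamer's read frequency for one factor over its frequency for the tag-only sample. To obtain reads, GST-fused human transcription factors were expressed in yeast, captured on glutathione beads, barcoded with DNA and pooled with that sample. Pools met 200 nmole of a 16-mer random double-stranded DNA library in Tris/NaCl/DTT/glycerol buffer for 30 min at room temperature before washing, 0.1% formaldehyde crosslinking, proximity ligation (BsaI/T4 ligase, 1 h, 37 °C), PCR and Illumina NextSeq500 sequencing.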

ELK1 = biological target: T2, ELK1 (Homo sapiens, UniProt P19419 1-428)
T2 sequence: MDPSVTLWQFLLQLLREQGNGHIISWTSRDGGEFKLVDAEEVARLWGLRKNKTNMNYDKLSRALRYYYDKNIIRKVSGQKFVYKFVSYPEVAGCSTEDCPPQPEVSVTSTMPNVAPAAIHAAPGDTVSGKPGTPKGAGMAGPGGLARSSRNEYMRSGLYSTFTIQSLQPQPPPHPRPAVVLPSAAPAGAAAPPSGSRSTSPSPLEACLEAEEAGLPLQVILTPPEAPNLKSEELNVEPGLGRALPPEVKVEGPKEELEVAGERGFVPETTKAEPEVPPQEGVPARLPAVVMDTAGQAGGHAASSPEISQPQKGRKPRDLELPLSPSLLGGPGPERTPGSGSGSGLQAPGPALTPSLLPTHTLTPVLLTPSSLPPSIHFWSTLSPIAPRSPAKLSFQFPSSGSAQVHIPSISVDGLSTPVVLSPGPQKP
Procedure, shortened: as §1

GABPA = biological target: T3, GABPA (Homo sapiens, UniProt Q06546 1-454)
T3 sequence: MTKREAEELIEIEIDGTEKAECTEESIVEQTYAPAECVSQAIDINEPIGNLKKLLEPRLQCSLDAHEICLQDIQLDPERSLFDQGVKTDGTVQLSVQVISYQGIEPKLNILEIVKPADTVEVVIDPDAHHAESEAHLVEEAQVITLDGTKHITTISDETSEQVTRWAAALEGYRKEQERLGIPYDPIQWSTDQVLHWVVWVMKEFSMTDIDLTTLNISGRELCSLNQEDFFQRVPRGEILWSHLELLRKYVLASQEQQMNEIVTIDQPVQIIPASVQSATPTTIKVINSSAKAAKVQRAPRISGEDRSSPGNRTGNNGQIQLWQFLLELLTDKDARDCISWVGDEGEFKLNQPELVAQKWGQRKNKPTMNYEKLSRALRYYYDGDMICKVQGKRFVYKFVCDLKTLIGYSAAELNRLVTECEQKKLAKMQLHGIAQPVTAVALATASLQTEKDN
Procedure, shortened: as §1

ERG = biological target: T4, ERG (Homo sapiens, UniProt P11308 1-479)
T4 sequence: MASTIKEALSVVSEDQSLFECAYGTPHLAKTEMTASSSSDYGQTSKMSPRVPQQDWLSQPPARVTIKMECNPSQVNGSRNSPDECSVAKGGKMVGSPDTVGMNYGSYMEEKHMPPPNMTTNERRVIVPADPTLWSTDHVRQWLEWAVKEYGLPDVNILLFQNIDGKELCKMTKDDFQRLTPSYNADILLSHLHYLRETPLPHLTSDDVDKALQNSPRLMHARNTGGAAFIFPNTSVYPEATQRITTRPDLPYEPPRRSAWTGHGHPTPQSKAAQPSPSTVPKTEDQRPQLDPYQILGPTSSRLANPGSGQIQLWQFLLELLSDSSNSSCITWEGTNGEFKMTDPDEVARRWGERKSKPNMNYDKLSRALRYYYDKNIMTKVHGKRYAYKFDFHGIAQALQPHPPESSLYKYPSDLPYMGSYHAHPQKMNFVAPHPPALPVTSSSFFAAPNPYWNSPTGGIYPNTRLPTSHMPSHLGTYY
Procedure, shortened: as §1

ELF1 = ELF1 (Homo sapiens, UniProt P32519 1-619)
ELF1, sequence (P32519 whole entry): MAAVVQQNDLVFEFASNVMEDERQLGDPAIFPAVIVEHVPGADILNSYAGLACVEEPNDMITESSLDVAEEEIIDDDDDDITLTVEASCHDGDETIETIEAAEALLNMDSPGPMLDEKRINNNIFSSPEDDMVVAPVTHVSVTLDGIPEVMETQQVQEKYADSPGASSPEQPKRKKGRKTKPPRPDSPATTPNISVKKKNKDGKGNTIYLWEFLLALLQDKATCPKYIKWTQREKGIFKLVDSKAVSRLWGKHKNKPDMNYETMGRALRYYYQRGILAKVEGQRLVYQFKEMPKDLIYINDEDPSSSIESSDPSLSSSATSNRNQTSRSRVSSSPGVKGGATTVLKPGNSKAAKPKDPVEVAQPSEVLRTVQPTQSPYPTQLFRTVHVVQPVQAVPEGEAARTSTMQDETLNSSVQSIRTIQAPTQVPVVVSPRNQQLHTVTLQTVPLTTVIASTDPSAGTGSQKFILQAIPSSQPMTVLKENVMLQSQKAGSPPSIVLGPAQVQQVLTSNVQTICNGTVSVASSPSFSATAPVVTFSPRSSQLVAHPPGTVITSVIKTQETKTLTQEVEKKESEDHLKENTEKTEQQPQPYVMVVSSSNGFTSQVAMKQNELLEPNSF
Procedure, shortened: as §1

EHF = biological target: T5, EHF (Homo sapiens, UniProt Q9NZC4 1-300)
T5 sequence: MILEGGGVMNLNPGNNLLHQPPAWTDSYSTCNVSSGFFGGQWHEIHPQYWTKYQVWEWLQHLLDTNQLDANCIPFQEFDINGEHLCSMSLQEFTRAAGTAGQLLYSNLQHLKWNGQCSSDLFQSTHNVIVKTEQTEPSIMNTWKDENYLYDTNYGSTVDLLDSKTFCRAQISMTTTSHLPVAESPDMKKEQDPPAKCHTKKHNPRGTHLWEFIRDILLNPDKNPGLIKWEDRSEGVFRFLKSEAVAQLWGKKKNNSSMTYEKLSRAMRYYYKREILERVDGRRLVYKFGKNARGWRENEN
Procedure, shortened: as §1

SPI1 = SPI1 (Homo sapiens, UniProt P17947 1-270)
Procedure, shortened: as §1

SPIB = SPIB (Homo sapiens, UniProt Q01892 1-262)
SPIB, sequence (Q01892 whole entry): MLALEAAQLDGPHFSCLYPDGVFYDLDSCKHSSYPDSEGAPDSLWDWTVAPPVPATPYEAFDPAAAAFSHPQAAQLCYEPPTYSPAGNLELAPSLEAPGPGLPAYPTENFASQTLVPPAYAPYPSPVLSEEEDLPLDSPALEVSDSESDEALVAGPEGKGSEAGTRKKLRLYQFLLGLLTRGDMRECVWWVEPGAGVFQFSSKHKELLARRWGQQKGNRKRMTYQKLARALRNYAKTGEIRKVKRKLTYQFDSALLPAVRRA
Procedure, shortened: as §1

ELK3 = biological target: T6, ELK3 (Homo sapiens, UniProt P41970 1-407)
T6 sequence: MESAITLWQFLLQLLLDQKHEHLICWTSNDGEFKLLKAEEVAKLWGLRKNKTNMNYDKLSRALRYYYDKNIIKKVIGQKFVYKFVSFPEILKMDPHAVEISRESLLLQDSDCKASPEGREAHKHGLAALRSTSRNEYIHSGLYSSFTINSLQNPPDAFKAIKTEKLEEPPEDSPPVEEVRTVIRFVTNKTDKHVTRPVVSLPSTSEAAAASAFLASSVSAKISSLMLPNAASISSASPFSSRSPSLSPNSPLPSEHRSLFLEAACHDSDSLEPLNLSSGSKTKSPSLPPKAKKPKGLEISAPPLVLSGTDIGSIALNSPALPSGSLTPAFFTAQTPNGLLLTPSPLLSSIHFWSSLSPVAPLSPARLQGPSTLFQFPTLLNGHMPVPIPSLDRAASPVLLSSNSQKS
Procedure, shortened: as §1

FEV = biological target: T7, FEV (Homo sapiens, UniProt Q99581 1-238)
T7 sequence: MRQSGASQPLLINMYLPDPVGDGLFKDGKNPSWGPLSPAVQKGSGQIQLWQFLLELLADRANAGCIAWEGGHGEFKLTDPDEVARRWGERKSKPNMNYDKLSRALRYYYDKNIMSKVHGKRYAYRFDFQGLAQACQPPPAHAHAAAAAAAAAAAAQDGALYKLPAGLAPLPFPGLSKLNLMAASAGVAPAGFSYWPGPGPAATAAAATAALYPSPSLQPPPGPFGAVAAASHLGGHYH
Procedure, shortened: as §1

ETV5 = ETV5 (Homo sapiens, UniProt P41161 1-510)
ETV5, sequence (P41161 whole entry): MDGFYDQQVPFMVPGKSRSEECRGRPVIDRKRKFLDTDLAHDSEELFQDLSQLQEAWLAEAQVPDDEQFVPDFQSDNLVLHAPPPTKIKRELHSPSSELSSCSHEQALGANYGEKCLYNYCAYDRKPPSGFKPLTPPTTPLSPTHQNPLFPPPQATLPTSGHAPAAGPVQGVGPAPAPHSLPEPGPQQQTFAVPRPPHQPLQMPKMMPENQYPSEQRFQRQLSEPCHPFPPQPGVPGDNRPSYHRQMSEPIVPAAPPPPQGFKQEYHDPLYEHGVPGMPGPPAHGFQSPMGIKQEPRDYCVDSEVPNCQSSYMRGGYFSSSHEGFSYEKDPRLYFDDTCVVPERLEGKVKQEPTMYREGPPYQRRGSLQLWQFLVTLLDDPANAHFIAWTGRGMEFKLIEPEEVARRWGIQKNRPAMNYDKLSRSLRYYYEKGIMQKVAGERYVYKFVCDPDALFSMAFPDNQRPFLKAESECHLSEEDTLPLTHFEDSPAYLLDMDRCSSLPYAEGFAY
Procedure, shortened: as §1

SPIC = biological target: T8, SPIC (Homo sapiens, UniProt Q8N5J4 1-248)
T8 sequence: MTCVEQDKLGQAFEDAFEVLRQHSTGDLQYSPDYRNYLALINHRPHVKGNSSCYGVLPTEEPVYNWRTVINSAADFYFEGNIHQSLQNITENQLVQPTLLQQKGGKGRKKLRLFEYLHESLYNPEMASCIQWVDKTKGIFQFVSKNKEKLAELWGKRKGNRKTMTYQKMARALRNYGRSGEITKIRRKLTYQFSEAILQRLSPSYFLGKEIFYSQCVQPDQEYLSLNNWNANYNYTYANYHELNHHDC
Procedure, shortened: as §1

ELF4 = ELF4 (Homo sapiens, UniProt Q99607 1-663)
ELF4, sequence (Q99607 whole entry): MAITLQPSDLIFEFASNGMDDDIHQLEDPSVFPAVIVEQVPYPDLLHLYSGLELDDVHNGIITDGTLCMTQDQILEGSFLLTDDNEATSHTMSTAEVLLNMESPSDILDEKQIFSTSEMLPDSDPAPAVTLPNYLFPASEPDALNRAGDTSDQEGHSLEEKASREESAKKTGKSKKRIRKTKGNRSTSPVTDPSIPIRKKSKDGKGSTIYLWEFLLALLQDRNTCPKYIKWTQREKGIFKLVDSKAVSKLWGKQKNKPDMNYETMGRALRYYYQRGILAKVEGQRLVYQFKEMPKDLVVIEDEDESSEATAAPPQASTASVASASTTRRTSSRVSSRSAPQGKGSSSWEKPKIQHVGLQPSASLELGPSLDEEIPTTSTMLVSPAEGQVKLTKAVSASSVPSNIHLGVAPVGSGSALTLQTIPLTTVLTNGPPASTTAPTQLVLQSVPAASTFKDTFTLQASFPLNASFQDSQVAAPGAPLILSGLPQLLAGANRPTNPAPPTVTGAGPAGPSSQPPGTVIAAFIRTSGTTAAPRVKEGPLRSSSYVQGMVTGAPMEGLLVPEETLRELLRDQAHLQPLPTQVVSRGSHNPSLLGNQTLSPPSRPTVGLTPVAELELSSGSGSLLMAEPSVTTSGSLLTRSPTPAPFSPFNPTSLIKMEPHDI
Procedure, shortened: as §1

ETV1 = ETV1 (Homo sapiens, UniProt P50549 1-477)
ETV1, sequence (P50549 whole entry): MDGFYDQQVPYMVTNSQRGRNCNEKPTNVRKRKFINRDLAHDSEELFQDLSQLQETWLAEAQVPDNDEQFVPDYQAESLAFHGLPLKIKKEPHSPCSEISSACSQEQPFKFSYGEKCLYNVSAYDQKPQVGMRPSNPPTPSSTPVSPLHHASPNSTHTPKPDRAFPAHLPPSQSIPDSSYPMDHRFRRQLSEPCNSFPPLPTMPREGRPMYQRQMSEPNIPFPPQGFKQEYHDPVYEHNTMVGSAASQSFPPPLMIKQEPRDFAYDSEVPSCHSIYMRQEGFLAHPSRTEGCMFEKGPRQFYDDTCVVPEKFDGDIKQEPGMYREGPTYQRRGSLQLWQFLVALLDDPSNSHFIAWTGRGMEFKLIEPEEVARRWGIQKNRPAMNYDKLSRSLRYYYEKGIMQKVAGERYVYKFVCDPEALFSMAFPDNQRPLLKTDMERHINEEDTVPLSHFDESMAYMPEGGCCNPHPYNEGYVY
Procedure, shortened: as §1

ERF = biological target: T9, ERF (Homo sapiens, UniProt P50548 1-548)
T9 sequence: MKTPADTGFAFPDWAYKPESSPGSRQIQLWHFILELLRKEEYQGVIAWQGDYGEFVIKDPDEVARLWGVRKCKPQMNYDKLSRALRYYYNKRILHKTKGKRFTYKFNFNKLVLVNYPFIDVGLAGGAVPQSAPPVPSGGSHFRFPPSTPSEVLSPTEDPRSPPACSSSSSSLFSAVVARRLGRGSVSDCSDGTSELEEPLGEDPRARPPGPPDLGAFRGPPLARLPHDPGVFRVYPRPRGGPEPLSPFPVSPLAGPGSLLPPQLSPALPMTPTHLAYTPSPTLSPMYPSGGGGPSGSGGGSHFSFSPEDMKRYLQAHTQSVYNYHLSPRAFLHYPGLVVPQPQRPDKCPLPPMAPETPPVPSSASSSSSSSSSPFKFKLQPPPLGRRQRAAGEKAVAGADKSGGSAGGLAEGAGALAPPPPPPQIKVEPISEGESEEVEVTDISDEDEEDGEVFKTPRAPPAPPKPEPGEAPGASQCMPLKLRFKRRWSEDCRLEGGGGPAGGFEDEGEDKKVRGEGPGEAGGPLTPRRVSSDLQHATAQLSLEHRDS
Procedure, shortened: as §1

ETV3L = biological target: T10, ETV3L (Homo sapiens, UniProt Q6ZN32 1-361)
T10 sequence: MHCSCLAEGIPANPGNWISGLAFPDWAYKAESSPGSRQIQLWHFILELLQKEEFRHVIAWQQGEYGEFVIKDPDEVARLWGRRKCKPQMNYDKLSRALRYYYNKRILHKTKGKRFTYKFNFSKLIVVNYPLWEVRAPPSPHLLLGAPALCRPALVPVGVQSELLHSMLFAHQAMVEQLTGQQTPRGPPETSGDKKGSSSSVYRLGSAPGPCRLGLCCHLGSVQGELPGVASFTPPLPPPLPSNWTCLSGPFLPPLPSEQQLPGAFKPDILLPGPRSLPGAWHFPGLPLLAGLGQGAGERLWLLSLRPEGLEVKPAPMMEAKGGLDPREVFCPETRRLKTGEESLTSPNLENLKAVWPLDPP
Procedure, shortened: as §1

ETS2 = biological target: T11, ETS2 (Homo sapiens, UniProt P15036 1-469)
T11 sequence: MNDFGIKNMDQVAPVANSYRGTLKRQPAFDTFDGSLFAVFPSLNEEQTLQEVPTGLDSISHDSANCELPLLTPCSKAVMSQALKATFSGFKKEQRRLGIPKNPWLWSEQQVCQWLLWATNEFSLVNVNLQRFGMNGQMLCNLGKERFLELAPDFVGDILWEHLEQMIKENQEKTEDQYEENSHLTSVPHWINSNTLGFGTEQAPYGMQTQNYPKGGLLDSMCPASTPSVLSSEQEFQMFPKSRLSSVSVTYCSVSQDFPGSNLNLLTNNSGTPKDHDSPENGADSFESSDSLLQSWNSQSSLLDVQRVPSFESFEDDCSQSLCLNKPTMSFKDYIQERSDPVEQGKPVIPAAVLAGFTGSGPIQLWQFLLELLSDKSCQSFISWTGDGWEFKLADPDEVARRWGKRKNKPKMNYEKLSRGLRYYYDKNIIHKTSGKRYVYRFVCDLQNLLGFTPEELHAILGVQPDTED
Procedure, shortened: as §1

SPDEF = biological target: T12, SPDEF (Homo sapiens, UniProt O95238 1-335)
T12 sequence: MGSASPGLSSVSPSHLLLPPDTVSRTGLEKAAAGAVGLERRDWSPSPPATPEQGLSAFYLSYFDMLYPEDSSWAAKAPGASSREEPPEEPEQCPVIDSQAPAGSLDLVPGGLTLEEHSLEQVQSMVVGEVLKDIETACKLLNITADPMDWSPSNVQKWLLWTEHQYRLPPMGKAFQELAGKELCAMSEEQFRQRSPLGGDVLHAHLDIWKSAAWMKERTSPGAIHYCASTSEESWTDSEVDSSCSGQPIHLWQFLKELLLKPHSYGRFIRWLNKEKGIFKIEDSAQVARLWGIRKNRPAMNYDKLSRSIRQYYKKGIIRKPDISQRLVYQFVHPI
Procedure, shortened: as §1

ETV3 = biological target: T13, ETV3 (Homo sapiens, UniProt P41162-2 1-143)
T13 sequence: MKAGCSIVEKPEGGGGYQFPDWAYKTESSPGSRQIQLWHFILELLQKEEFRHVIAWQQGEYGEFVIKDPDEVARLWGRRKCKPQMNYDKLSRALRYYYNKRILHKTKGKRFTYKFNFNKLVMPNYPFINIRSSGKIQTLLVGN
Procedure, shortened: as §1

GCTGCG
binding signal (FLI1): 1.01 fold enrichment (6-mer frequency, TF over GST control) | binding signal (ELK1): 1.12 fold enrichment (6-mer frequency, TF over GST control) | binding signal (GABPA): 1.1 fold enrichment (6-mer frequency, TF over GST control) | binding signal (ERG): 1.09 fold enrichment (6-mer frequency, TF over GST control) | binding signal (ELF1): 1.13 fold enrichment (6-mer frequency, TF over GST control) | binding signal (EHF): 1.21 fold enrichment (6-mer frequency, TF over GST control) | binding signal (SPI1): 1.08 fold enrichment (6-mer frequency, TF over GST control) | binding signal (SPIB): 1.08 fold enrichment (6-mer frequency, TF over GST control) | binding signal (ELK3): 1.04 fold enrichment (6-mer frequency, TF over GST control) | binding signal (FEV): 1.1 fold enrichment (6-mer frequency, TF over GST control) | binding signal (ETV5): 1.12 fold enrichment (6-mer frequency, TF over GST control) | binding signal (SPIC): 1.08 fold enrichment (6-mer frequency, TF over GST control) | binding signal (ELF4): 1.1 fold enrichment (6-mer frequency, TF over GST control) | binding signal (ETV1): 1.16 fold enrichment (6-mer frequency, TF over GST control) | binding signal (ERF): 1.08 fold enrichment (6-mer frequency, TF over GST control) | binding signal (ETV3L): 1.13 fold enrichment (6-mer frequency, TF over GST control) | binding signal (ETS2): 1.14 fold enrichment (6-mer frequency, TF over GST control) | binding signal (SPDEF): 1.02 fold enrichment (6-mer frequency, TF over GST control) | binding signal (ETV3): 1.07 fold enrichment (6-mer frequency, TF over GST control)
